{"source": "ChEMBL document CHEMBL1157539", "about": "“Thousands of chemical starting points for antimalarial lead identification” (Nature, 2010)", "note": "The full ranking holds about 13,000 compounds; the median of “IFI” is about 4, and the highest 2% start at about 17. The sample holds the highest values, similar compounds and a random draw of the others, so the mix is not that of the screen."}
{"assay": "GSK_TCMDC: Inhibition Frequency Index (IFI). The number of non-kinase HTS assays where a compound showed > 50 % inhibition, expressed as a percentage of the number of such assays in which the compound was tested", "format": "functional", "units": {"IFI": "%"}}
{"smiles": "Cc1ccc(Nc2nccc(Nc3ccc4c(c3)nc(Nc3cc(C(C)(C)C)on3)n4C)n2)cc1S(C)(=O)=O", "IFI": 7.63}
{"smiles": "CC(Cc1ccc(CN2CCN(Cc3ccccc3)CC2)cc1)NCC(O)c1cccc(C(F)(F)F)c1", "note": "(configuration not stated)", "IFI": 9.15}
{"smiles": "Fc1ccc2[nH]c(-c3cccc(-c4ccc(CNCC5CCCO5)cc4)c3)nc2c1", "note": "(configuration not stated)", "IFI": 5.88}
{"smiles": "COc1cccc(OC)c1CN1CCC(N(C)CCCCCCCCN2CCC(OC(=O)Nc3ccccc3-c3ccccc3)CC2)CC1", "IFI": 13.1}
{"smiles": "CC(C)(C)NS(=O)(=O)c1cc(C(=O)N2CCC(CCN3CCC(C(=O)c4ccc(F)cc4)CC3)(c3cccc(F)c3)CC2)c(Cl)cc1F", "IFI": 3.55}
{"smiles": "Fc1ccc2[nH]c(-c3cccc(-c4ccc(CNCc5ccccc5)cc4)c3)nc2c1", "IFI": 8.57}
{"smiles": "COc1ccc(CCN(C)CCOc2ccc(NC(=O)c3cccc4cc5ccccc5nc34)cc2)cc1OC", "IFI": 6.67}
{"smiles": "CN(CCCCN)Cc1ccc(-c2ccc(Cl)cc2)cc1", "IFI": 4.44}
{"smiles": "COC(=O)c1ccc(-c2ccc(-c3cccnc3)cc2C)cc1", "IFI": 21.7}
{"smiles": "Cc1ccccc1CCNC(=O)c1cnc(N2CCN(c3ccncc3)CC2)c(Cl)c1", "IFI": 20.8}
{"smiles": "CN1CCN(c2ccc(Nc3ncc([N+](=O)[O-])c(Nc4ccccc4O)n3)cc2)CC1", "IFI": 6.99}
{"smiles": "C=CCOC(=O)N1CCC(CNCc2ccc(-c3ccc(-c4nc5ccccc5[nH]4)s3)cc2)C1", "note": "(configuration not stated)", "IFI": 11}
{"smiles": "CCCCCCN1CCCN(Cc2ccc(C(=O)Nc3ccc(CC)cc3)cc2)CC1", "IFI": 13.5}
{"smiles": "Cc1cc(NCCC(=O)NCCOc2ccccc2)nc(NCCOc2ccccc2)n1", "IFI": 4.88}
{"smiles": "Nc1nc(Nc2cccc(O)c2)nc2ccccc12", "IFI": 5.04}
{"smiles": "Cc1cccc(-c2cccc(CNc3nc(NCCc4ccc(O)cc4)nc(N4CCNCC4)n3)c2)c1", "IFI": 12.7}
{"smiles": "CC(C)C[C@H](NC(=O)c1cc2ccccc2s1)C(=O)N[C@H]1CCN(Cc2ccc(OC3CCN(C)C3)c(Cl)c2)C1", "note": "(some centres not stated)", "IFI": 6.67}
{"smiles": "CCCCOc1ccc(-c2nc3ccccc3[nH]2)cc1", "IFI": 2.14}
{"smiles": "CN(C)CCNC(=O)c1ccc(-c2cnc3ccc(NCc4ccc(Cl)c(Cl)c4)nn23)cc1", "IFI": 9.02}
{"smiles": "CCCCc1ccc(S(=O)(=O)Nc2ccc3c(c2)CCN(Cc2c[nH]c4cnccc24)CC3)cc1", "IFI": 19.4}
{"smiles": "O=c1c2ccc(F)cc2sn1-c1ccc(Cl)cc1", "IFI": 23.9}
{"smiles": "COc1cccc(-c2ccc3ccnc(N)c3c2)c1", "IFI": 7.87}
{"smiles": "Nc1nc(N)c2cc(C(F)(F)F)ccc2n1", "IFI": 1.65}
{"smiles": "Cc1ccc(NC(=O)Nc2ccccc2F)cc1-c1ccc(C(=O)Nc2ccncc2)cc1", "IFI": 26.4}
{"smiles": "O=C(Nc1ccc(Cl)cc1)Nc1cccc(-c2cccc(-c3nc4cc(C(F)(F)F)ccc4[nH]3)c2)c1", "IFI": 9}
{"smiles": "COc1cc(NCCCNC(=O)c2ccc(Cl)c(Cl)c2)nc2ccccc12", "IFI": 12.5}
{"smiles": "CCNC(=O)Nc1cccc(-c2cccc(-c3nc4cccc(C)c4[nH]3)c2)c1", "IFI": 5.05}
